# The sample as a whole holds a higher share of the strongest signals than the screen did.
# B1: CTLX (Homo sapiens), Q6UXS0 (protein)
# chain: SLCPLFWMEFKGHCYRFFPLNKTWAEADLYCSEFSVGRKSAKLASIHSWEENVFVYDLVNSCVPGIPADVWTGLHDHRQEGQFEWTDGSSYDYSYWDGSQPDDGVHADPEEEDCVQIWYRPTSALRSWNDNTCSRKFPFVCKIPSLTIH
# B2: Neuropilin-2 (Homo sapiens), O60462 (protein)
# chain: MDMFPLTWVFLALYFSRHQVRGQPDPPCGGRLNSKDAGYITSPGYPQDYPSHQNCEWIVYAPEPNQKIVLNFNPHFEIEKHDCKYDFIEIRDGDSESADLLGKHCGNIAPPTIISSGSMLYIKFTSDYARQGAGFSLRYEIFKTGSEDCSKNFTSPNGTIESPGFPEKYPHNLDCTFTILAKPKMEIILQFLIFDLEHDPLQVGEGDCKYDWLDIWDGIPHVGPLIGKYCGTKTPSELRSSTGILSLTFHTDMAVAKDGFSARYYLVHQEPLENFQCNVPLGMESGRIANEQISASSTYSDGRWTPQQSRLHGDDNGWTPNLDSNKEYLQVDLRFLTMLTAIATQGAISRETQNGYYVKSYKLEVSTNGEDWMVYRHGKNHKVFQANNDATEVVLNKLHAPLLTRFVRIRPQTWHSGIALRLELFGCRVTDAPCSNMLGMLSGLIADSQISASSTQEYLWSPSAARLVSSRSGWFPRIPQAQPGEEWLQVDLGTPKTVKGVIIQGARGGDSITAVEARAFVRKFKVSYSLNGKDWEYIQDPRTQQPKLFEGNMHYDTPDIRRFDPIPAQYVRVYPERWSPAGIGMRLEVLGCDWTDSKPTVETLGPTVKSEETTTPYPTEEEATECGENCSFEDDKDLQLPSGFNCNFDFLEEPCGWMYDHAKWLRTTWASSSSPNDRTFPDDRNFLRLQSDSQREGQYARLISPPVHLPRSPVCMEFQYQATGGRGVALQVVREASQESKLLWVIREDQGGEWKHGRIILPSYDMEYQIVFEGVIGKGRSGEIAIDDIRISTDVPLENCMEPISAFAGENFKVDIPEIHEREGYEDEIDDEYEVDWSNSSSATSGSGAPSTDKEKSWLYTLDPILITIIAMSSLGVLLGATCAGLLLYCTCSYSGLSSRSCTTLENYNFELYDGLKHKVKMNHQKCCSEA
# How the values were obtained:
# Test in all cases: glycan array binding signal (z-score within array); higher = stronger binding
# Details in all cases: glycan notation: IUPAC condensed, linker removed
# [1] = biological target: Fuc(a1-2)Gal(b1-3)GalNAc(b1-3)Gal
# How it was run: (§1)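 Glycan array data came from 3228 arrays in the Consortium for Functional Glycomics database, and only arrays with an available protein sequence were kept. Glycan names were put into IUPAC-condensed notation, and columns mapping to the same glycan were averaged. The binding signal is a within-array Z-score, averaged across arrays of one protein sequence run at different concentrations or buffers and across linkers. A negative Z-score can be read as non-binding.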
# [2] = biological target: Fuc(a1-2)Gal(b1-4)[Fuc(a1-3)]GlcNAc(b1-2)Man(a1-3)[Fuc(a1-2)Gal(b1-4)[Fuc(a1-3)]GlcNAc(b1-2)Man(a1-6)]Man(b1-4)GlcNAc(b1-4)GlcNAc
# How it was run: as §1
# [3] = biological target: Fuc(a1-3)[Gal3S(b1-4)]Glc6S
# How it was run: as §1
# Gal(a1-3)Gal(b1-4)Glc = biological target: Gal(a1-3)Gal(b1-4)Glc
# How it was run: as §1
# Gal(a1-3)GalNAc = biological target: Gal(a1-3)GalNAc
# How it was run: as §1
# Gal(b1-3)GalNAc = biological target: Gal(b1-3)GalNAc
# How it was run: as §1
# [4] = biological target: Gal(b1-3)[Fuc(a1-4)]GlcNAc(b1-2)Man(a1-3)[Gal(b1-3)[Fuc(a1-4)]GlcNAc(b1-2)Man(a1-6)]Man(b1-4)GlcNAc(b1-4)GlcNAc
# How it was run: as §1
# [5] = biological target: Gal(b1-4)GlcNAc(b1-3)Gal(b1-4)GlcNAc(b1-3)Gal(b1-4)GlcNAc
# How it was run: as §1
# [6] = biological target: Gal3S(b1-4)[Fuc(a1-3)]Glc
# How it was run: as §1
# GalNAc(a1-3)GalNAc = biological target: GalNAc(a1-3)GalNAc
# How it was run: as §1
# GalNAc(b1-3)GalNAc = biological target: GalNAc(b1-3)GalNAc
# How it was run: as §1
# [7] = biological target: GalNAc(b1-4)GlcNAc(b1-2)Man(a1-3)[GalNAc(b1-4)GlcNAc(b1-2)Man(a1-6)]Man(b1-4)GlcNAc(b1-4)GlcNAc
# How it was run: as §1
# GlcA(b1-3)GlcNAc = biological target: GlcA(b1-3)GlcNAc
# How it was run: as §1
# [8] = biological target: GlcNAc(a1-3)Gal(b1-4)GlcNAc
# How it was run: as §1
# [9] = biological target: GlcNAc(a1-4)Gal(b1-3)GlcNAc
# How it was run: as §1
# [10] = biological target: GlcNAc(b1-2)Gal(b1-3)GalNAc
# How it was run: as §1
# [11] = biological target: GlcNAc(b1-3)Gal(b1-3)GalNAc
# How it was run: as §1
# [12] = biological target: GlcNAc(b1-3)[GlcNAc(b1-4)][GlcNAc(b1-6)]GlcNAc
# How it was run: as §1
# [13] = biological target: Man(a1-2)Man(a1-3)[Man(a1-6)]Man(a1-6)[Man(a1-2)Man(a1-3)]Man(b1-4)GlcNAc(b1-4)GlcNAc
# How it was run: as §1
# Neu5Ac(a2-3)Gal = biological target: Neu5Ac(a2-3)Gal
# How it was run: as §1
# [14] = biological target: Neu5Ac(a2-3)Gal(b1-3)[Neu5Ac(a2-6)]GalNAc
# How it was run: as §1
# [15] = biological target: Neu5Ac(a2-3)Gal(b1-4)GlcNAc(b1-3)Gal(b1-4)[Fuc(a1-3)]GlcNAc
# How it was run: as §1
# [16] = biological target: Neu5Ac(a2-3)Gal(b1-4)[Fuc(a1-3)]GlcNAc(b1-6)[Gal(b1-3)]GalNAc
# How it was run: as §1
# [17] = biological target: Neu5Ac(a2-3)[GalNAc(b1-4)]Gal(b1-4)GlcNAc
# How it was run: as §1
# [18] = biological target: Neu5Ac(a2-8)Neu5Ac(a2-8)Neu5Ac(a2-3)[GalNAc(b1-4)]Gal(b1-4)Glc
# How it was run: as §1
# Neu5Gc(a2-6)GalNAc = biological target: Neu5Gc(a2-6)GalNAc
# How it was run: as §1
# [19] = biological target: Neu5Ac(a2-6)Gal(b1-4)GlcNAc(b1-2)Man(a1-3)Man(b1-4)GlcNAc(b1-4)GlcNAc
# How it was run: as §1
# [20] = biological target: Neu5Ac(a2-6)Gal(b1-4)GlcNAc(b1-2)Man(a1-3)[GlcNAc(b1-2)Man(a1-6)]Man(b1-4)GlcNAc(b1-4)GlcNAc
# How it was run: as §1
Binder,glycan array binding signal (z-score) [1],glycan array binding signal (z-score) [2],glycan array binding signal (z-score) [3],glycan array binding signal (z-score) (Gal(a1-3)Gal(b1-4)Glc),glycan array binding signal (z-score) (Gal(a1-3)GalNAc),glycan array binding signal (z-score) (Gal(b1-3)GalNAc),glycan array binding signal (z-score) [4],glycan array binding signal (z-score) [5],glycan array binding signal (z-score) [6],glycan array binding signal (z-score) (GalNAc(a1-3)GalNAc),glycan array binding signal (z-score) (GalNAc(b1-3)GalNAc),glycan array binding signal (z-score) [7],glycan array binding signal (z-score) (GlcA(b1-3)GlcNAc),glycan array binding signal (z-score) [8],glycan array binding signal (z-score) [9],glycan array binding signal (z-score) [10],glycan array binding signal (z-score) [11],glycan array binding signal (z-score) [12],glycan array binding signal (z-score) [13],glycan array binding signal (z-score) (Neu5Ac(a2-3)Gal),glycan array binding signal (z-score) [14],glycan array binding signal (z-score) [15],glycan array binding signal (z-score) [16],glycan array binding signal (z-score) [17],glycan array binding signal (z-score) [18],glycan array binding signal (z-score) (Neu5Gc(a2-6)GalNAc),glycan array binding signal (z-score) [19],glycan array binding signal (z-score) [20]
B1,0.292,3.01,5.87,1.11,-1.04,0.235,4.2,-0.836,-0.137,-0.619,-0.421,0.305,0.103,-0.363,3.54,-0.988,4.33,-0.646,-0.346,-0.528,0.498,-0.47,4,-0.041,-1.09,-0.736,,
B2,,,,,,,,,,,,,,,,,,,,,,,,,,,-0.201,-0.609

# From the supplement of paper PMC8728848
